In PubChem BioAssay AID1159580 (chemical genetic matrix, 2015):
“And” between values parts separate entries of the source, which are not always exact repeats. Identical values can stand only once. About 2,000 (36%) of roughly 5,500 compounds were called active. About 18% were inconclusive and are not listed. Cut-off read from the data, not from the text of the source: active = normalized growth mostly below about 0.91 (no sharp cut-off); inconclusive = no clear call, values can overlap the other calls; inactive = mostly above about 0.92. Some of the results follow. Where a SMILES comes first, the peptide text is derived from it. The star is where a group is joined. For = O=C*

Assay: chemical genetic growth profiling, strain panel (AID 1159580);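 note: tested at 20 µM; growth read once vehicle control cultures reached saturation at 30 °C; 1 = growth at the plate median or of vehicle wells; lower values mean less growth of the strain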
Details: growth OD

Measured: normalized growth

CSCCC(NC=O)C(=O)NC(Cc1ccccc1)C(=O)O (stereo not drawn) (For-Met-Phe-OH; configuration not given here)
inactive: S. cerevisiae deletion strains, locus YAL013W, strain DEP1, active compounds read low 1.02 | S. cerevisiae deletion strains, locus YBR021W, strain FUR4, active compounds read low 1.04 | S. cerevisiae deletion strains, locus YBR229C, strain ROT2, active compounds read low 1.01 | S. cerevisiae deletion strains, locus YCL029C, strain bik1, active compounds read low 1.03 | S. cerevisiae deletion strains, locus YDL035C, strain GPR1, active compounds read low 1.03 | S. cerevisiae deletion strains, locus YDL074C, strain BRE1, active compounds read low 1.02 | S. cerevisiae deletion strains, locus YDL101C, strain DUN1, active compounds read low 1.01 | S. cerevisiae deletion strains, locus YDL134C, strain PPH21, active compounds read low 1.03 | S. cerevisiae deletion strains, locus YDL185W, strain tfp1, active compounds read low 1.02 | S. cerevisiae deletion strains, locus YDL192W, strain arf1, active compounds read low 1.02 | S. cerevisiae deletion strains, locus YDR101C, strain arx1, active compounds read low 0.998 | S. cerevisiae deletion strains, locus YDR150W, strain NUM1, active compounds read low 1.01 | S. cerevisiae deletion strains, locus YDR162C, strain NBP2, active compounds read low 1.01 | S. cerevisiae deletion strains, locus YDR318W, strain mcm21, active compounds read low 1.02 | S. cerevisiae deletion strains, locus YDR388W, active compounds read low 1.02 | S. cerevisiae deletion strains, locus YDR502C, strain sam2, active compounds read low 1.01 | S. cerevisiae deletion strains, locus YEL061C, strain CIN8, active compounds read low 1.01 | S. cerevisiae deletion strains, locus YER110C, active compounds read low 1.02 | S. cerevisiae deletion strains, locus YER155C, strain BEM2, active compounds read low 1 | S. cerevisiae deletion strains, locus YER167W, strain BCK2, active compounds read low 1 | S. cerevisiae deletion strains, locus YGL078C, strain dbp3, active compounds read low 1.01 | S. cerevisiae deletion strains, locus YGL086W, strain mad1, active compounds read low 1 | S. cerevisiae deletion strains, locus YGL248W, strain PDE1, active compounds read low 1 | S. cerevisiae deletion strains, locus YGR135W, strain pre9, active compounds read low 1.02 | S. cerevisiae deletion strains, locus YGR229C, strain SMI1, active compounds read low 1.02 | S. cerevisiae deletion strains, locus YGR252W, strain gcn5, active compounds read low 1.03 | S. cerevisiae deletion strains, locus YHR030C, strain SLT2, active compounds read low 1.01 and 1.07 | S. cerevisiae deletion strains, locus YHR079C, strain IRE1 (second series), active compounds read low 1.02 | S. cerevisiae deletion strains, locus YHR079C, strain IRE1, active compounds read low 1.04 | S. cerevisiae deletion strains, locus YHR094C, strain hxt1, active compounds read low 1.02 | S. cerevisiae deletion strains, locus YHR129C, strain ARP1, active compounds read low 1 | S. cerevisiae deletion strains, locus YHR200W, strain rpn10, active compounds read low 1.03 | S. cerevisiae deletion strains, locus YIL066C, strain RNR3, active compounds read low 1.01 | S. cerevisiae deletion strains, locus YIL073C, strain SPO22, active compounds read low 1.08 | S. cerevisiae deletion strains, locus YIL125W, strain kgd1, active compounds read low 1.01 | S. cerevisiae deletion strains, locus YIR030C, strain dcg1, active compounds read low 1.01 | S. cerevisiae deletion strains, locus YJL095W, strain BCK1, active compounds read low 1 and 1.06 | S. cerevisiae deletion strains, locus YJL134W, strain LCB3, active compounds read low 1 | S. cerevisiae deletion strains, locus YJL168C, strain set2, active compounds read low 1.01 | S. cerevisiae deletion strains, locus YJL187C, strain SWE1 (second series), active compounds read low 1.01 | S. cerevisiae deletion strains, locus YJR043C, strain POL32, active compounds read low 1.01 | S. cerevisiae deletion strains, locus YJR066W, strain TOR1, active compounds read low 1.01 | S. cerevisiae deletion strains, locus YKL009W, strain mrt4, active compounds read low 1.02 | S. cerevisiae deletion strains, locus YKL068W, active compounds read low 1.01 | S. cerevisiae deletion strains, locus YKL085W, strain MDH1 (second series), active compounds read low 1.01 | S. cerevisiae deletion strains, locus YKL085W, strain MDH1, active compounds read low 1.01 | S. cerevisiae deletion strains, locus YKL190W, strain CNB1, active compounds read low 1.01 | S. cerevisiae deletion strains, locus YKR001C, strain vps1, active compounds read low 1.02 | S. cerevisiae deletion strains, locus YLR039C, strain RIC1, active compounds read low 1.06 | S. cerevisiae deletion strains, locus YLR058C, strain SHM2, active compounds read low 1.01 | S. cerevisiae deletion strains, locus YLR102C, strain apc9, active compounds read low 1.02 | S. cerevisiae deletion strains, locus YLR113W, strain HOG1, active compounds read low 0.978 | S. cerevisiae deletion strains, locus YLR262C, strain YPT6, active compounds read low 1.04 | S. cerevisiae deletion strains, locus YLR268W, strain sec22, active compounds read low 1.02 | S. cerevisiae deletion strains, locus YLR330W, strain CHS5, active compounds read low 1.01 | S. cerevisiae deletion strains, locus YLR342W, strain FKS1 (second series), active compounds read low 1.03 | S. cerevisiae deletion strains, locus YLR371W, strain rom2, active compounds read low 1.02 | S. cerevisiae deletion strains, locus YLR418C, strain cdc73, active compounds read low 1.06 | S. cerevisiae deletion strains, locus YML016C, strain PPZ1, active compounds read low 0.999 | S. cerevisiae deletion strains, locus YML032C, strain rad52, active compounds read low 1.02 | S. cerevisiae deletion strains, locus YML124C, strain tub3, active compounds read low 1.01 | S. cerevisiae deletion strains, locus YMR078C, strain ctf18, active compounds read low 1.01 | S. cerevisiae deletion strains, locus YMR223W, strain ubp8, active compounds read low 1.02 | S. cerevisiae deletion strains, locus YMR263W, strain SAP30, active compounds read low 1.01 | S. cerevisiae deletion strains, locus YMR307W, strain GAS1, active compounds read low 1.04 | S. cerevisiae deletion strains, locus YNL067W, strain RPL9B, active compounds read low 1.02 | S. cerevisiae deletion strains, locus YNL128W, strain TEP1, active compounds read low 1.04 | S. cerevisiae deletion strains, locus YNL183C, strain NPR1, active compounds read low 0.989 | S. cerevisiae deletion strains, locus YNL233W, strain BNI4, active compounds read low 1 | S. cerevisiae deletion strains, locus YNL250W, strain rad50, active compounds read low 1.01 | S. cerevisiae deletion strains, locus YNL271C, strain bni1, active compounds read low 1.02 | S. cerevisiae deletion strains, locus YNL298W, strain CLA4, active compounds read low 1.03 | S. cerevisiae deletion strains, locus YNL307C, strain MCK1, active compounds read low 1.03 | S. cerevisiae deletion strains, locus YNL322C, strain KRE1, active compounds read low 1.01 | S. cerevisiae deletion strains, locus YNR052C, strain pop2, active compounds read low 1.02 | S. cerevisiae deletion strains, locus YOL006C, strain TOP1, active compounds read low 0.99 | S. cerevisiae deletion strains, locus YOL012C, strain htz1 0.63 | S. cerevisiae deletion strains, locus YOL147C, strain pex11, active compounds read low 1.03 | S. cerevisiae deletion strains, locus YOR061W, strain CKA2, active compounds read low 1 | S. cerevisiae deletion strains, locus YOR069W, strain VPS5, active compounds read low 1.01 | S. cerevisiae deletion strains, locus YOR136W, strain idh2, active compounds read low 1.02 | S. cerevisiae deletion strains, locus YOR144C, strain elg1, active compounds read low 1.01 | S. cerevisiae deletion strains, locus YOR184W, strain ser1, active compounds read low 1.02 | S. cerevisiae deletion strains, locus YOR231W, strain MKK1, active compounds read low 1.02 | S. cerevisiae deletion strains, locus YOR316C, strain cot1, active compounds read low 1.03 | S. cerevisiae deletion strains, locus YPL055C, strain LGE1, active compounds read low 0.997 | S. cerevisiae deletion strains, locus YPL241C, strain CIN2, active compounds read low 1 | S. cerevisiae deletion strains, locus YPL256C, strain CLN2, active compounds read low 1.07 | S. cerevisiae deletion strains, locus YPR119W, strain clb2, active compounds read low 1.01 | S. cerevisiae deletion strains, locus YPR141C, strain kar3, active compounds read low 1.01 | S. cerevisiae deletion strains, locus YPR163C, strain tif3, active compounds read low 1.01 | S. cerevisiae deletion strains, locus YPR167C, strain met16, active compounds read low 1.03 | S. cerevisiae deletion strains, strain wtn01, active compounds read low 1.04 | S. cerevisiae strains, strain wild type, active compounds read low 1.01
